Experimental data taken from PubChem BioAssay (NCI).
About 79,000 compounds went through this panel and 15% of them were active in at least one assay; those are over-represented in the sample as a whole. Calls of active or inactive are those of the source. No stated cut-off is given here; in the data, active means growth inhibition above about 70%; inactive means the rest.

Key:
[1] = NCI Yeast Anticancer Drug Screen. Data for the rad50 strain (AID 155);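 further: 0% = growth of vehicle-only cultures of the same strain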; settings: S. cerevisiae rad50 strain growth inhibition; at 50.0 µM; hits give high values
Method in brief: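 Growth of the mutant yeast was measured after compound exposure and referenced to vehicle-treated cultures.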

[2] = NCI Yeast Anticancer Drug Screen. Data for the mec2-1 strain (AID 157); settings: S. cerevisiae mec2-1 strain, at 50.0 µM, hits give high values
Method in brief: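 Mutant yeast (mec2-1) grown with compound; growth inhibition relative to vehicle control reported.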

[3] = NCI Yeast Anticancer Drug Screen. Data for the sgs1 mgt1 strain (AID 161);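 further: 0% = growth of cultures given vehicle only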; settings: S. cerevisiae sgs1 mgt1 strain, at 50.0 µM, hits give high values
Method in brief: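 Growth of a repair-deficient yeast mutant was monitored after compound treatment and expressed as inhibition relative to vehicle-treated cultures.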

[4] = NCI Yeast Anticancer Drug Screen. Data for the cln2 rad14 strain (AID 165);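 further: 0% = growth equal to vehicle treated cultures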; settings: S. cerevisiae cln2 rad14 strain, at 50.0 µM, hits give high values
Method in brief: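 Readout is yeast growth inhibition versus vehicle-treated controls, using a strain with cln2 and rad14 alterations exposed to compound.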

[5] = NCI Yeast Anticancer Drug Screen. Data for the bub3 strain (AID 167); settings: S. cerevisiae bub3 mutant strain, at 50.0 µM, hits give high values
Method in brief: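 Whole-cell yeast assay. The mutant strain was incubated with compounds, and growth inhibition was determined by comparison with vehicle-treated cells.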

[6] = NCI Yeast Anticancer Drug Screen. Data for the mlh1 rad18 strain (AID 175); settings: S. cerevisiae mlh1 rad18 strain growth inhibition; at 50.0 µM; hits give high values
Method in brief: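 Genetically defined yeast (DNA repair-deficient) exposed to compounds; growth inhibition determined relative to vehicle.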

Measured: growth inhibition

CCCCCCCCOC(=O)C1(O)CCCCC1
inactive: [1] 14.6% | [2] 28.4% | [3] 16.1% | [4] 4.2% | [5] 17.6% | [6] 36.1%

CCCCCCCCCCCC(=O)O (tested in a mixture with another compound)
inactive: [1] -15.7% | [2] 7.5% | [3] -41.6% | [4] -39.9% | [5] -32.6% | [6] -13.5%

CCN(CC)CCCCCCCNc1nccc2ccccc12
inactive: [1] 31.1% | [2] -2.4% | [3] -8.4% | [4] -23.3% | [5] 12.8% | [6] 35.4%

O=[N+]([O-])c1ccc(Cl)c2cccnc12
inactive: [1] 27.2% | [2] -7.65% | [3] -0.15% | [4] 7.3% | [5] 0.45% | [6] 50.4%

CN(C(=O)c1ccco1)C(=S)N1CCN(c2ccccc2)CC1
inactive: [1] -17% | [2] -1.95% | [3] -0.7% | [4] 10.2% | [5] 13.8% | [6] -13.3%

O=c1[nH]c2c(Cl)c(Cl)cc(Cl)c2o1
inactive: [1] 51.1% | [2] 6.4% | [3] 23.9% | [4] 48.2% | [5] 13.6% | [6] 43.6%

O=C(O)CCC(=O)Nc1cc(C(F)(F)F)ccc1Cl
inactive: [1] 24.1% | [2] 13.7% | [3] 7.8% | [4] 25.1% | [5] 14.8% | [6] 7.5%

O=c1[nH]c(=O)c2ncn(C3OC(CO)C(O)C3O)c2[nH]1.O=c1[nH]c(=O)c2ncn(C3OC(CO)C(O)C3O)c2[nH]1.[NH2-].[NH2-].[Pt+2] (centres undefined)
inactive: [1] 3.35% | [2] 33.5% | [3] 41.7% | [4] 3.55% | [5] -8.5% | [6] 40.4%

C=C1CC(OC(C)=O)/C=C(/C)CCC(C(C)(C)O)CC1O (centres undefined)
inactive: [1] 6.7% | [2] -32% | [3] -11.2% | [4] 7.65% | [5] -8% | [6] -20.9%

Cc1ccsc1S(N)(=O)=O
inactive: [1] -21.1% | [2] -23.1% | [3] -10.6% | [4] -12.2% | [5] 11.4% | [6] -6.75%

CCCN1C(=O)CN(S(=O)(=O)c2ccc(Cl)cc2)C1=O
inactive: [1] -1.1% | [2] 4.05% | [3] 3.6% | [4] -8% | [5] -1.25% | [6] -46.9%

CC[N+](C)(CC)CCOc1nc2c(c(=O)n(C)c(=O)n2C)n1C
inactive: [1] -9.5% | [2] -6.85% | [3] -6.05% | [4] 5.25% | [5] -22.5% | [6] -2.65%

CCOC(=O)C1C(=O)CC(O)(c2ccccc2)C(C(=O)OCC)C1c1ccc(OC)cc1 (centres undefined)
inactive: [1] -17.9% | [2] -13.2% | [3] -6.65% | [4] -31.1% | [5] 6.95% | [6] -3.7%

CCN(CC)CCNc1nc(N)c(C#N)c(C#N)c1C#N
inactive: [1] 5.8% | [2] -14.4% | [3] -4.55% | [4] 9% | [5] -8.3% | [6] 1.45%

CCOC(=O)/C=C(\C)c1ccc(Cl)cc1
inactive: [1] 4.4% | [2] -18.6% | [3] -1.6% | [4] 3.8% | [5] -10.1% | [6] 14.7%

CCCCCCCC(=O)Nc1nnc(SCCCCCCCCCCSc2nnc(NC(=O)CCCCCCC)s2)s1
inactive: [1] -33.5% | [2] -14.9% | [3] -5.55% | [4] -52.3% | [5] -0.5% | [6] -4.45%

CN1C(=O)Cn2c(n[nH]c(=O)c2=O)-c2cc(Cl)ccc21
inactive: [1] -22.4% | [2] 12.3% | [3] 10.3% | [4] -36.5% | [5] 12.9% | [6] 6.2%

CCSC(SCC)C(SCC)C(OC(=O)c1ccccc1)C(OC(=O)c1ccccc1)C(COC(=O)c1ccccc1)OC(=O)c1ccccc1 (centres undefined)
inactive: [1] 9.3% | [2] -2.35% | [3] -14.4% | [4] -5.3% | [5] 4.25% | [6] 33.3%

C/C(=N/O)c1cccc([N+](=O)[O-])c1
inactive: [1] -10.7% | [2] 15.5% | [3] -4.95% | [4] -14.3% | [5] -3.6% | [6] -7.15%

COC(=O)[C@@H]1[C@H](OC(C)=O)CCC2[C@@]3(C[C@@H](c4ccoc4)O[C@@H]3OC)[C@H](C)CC[C@]21C(=O)OC (some centres undefined)
inactive: [1] -12.4% | [2] -5.1% | [3] -39% | [4] -8.7% | [5] -36.9% | [6] -37.5%

COCCc1c2ccccc2cc2ccccc12
inactive: [1] 24.9% | [2] 3.2% | [3] 10.4% | [4] 7.65% | [5] -22.1% | [6] 17.8%

CC1=CC(C/C(C)=C/COc2ccc3ccc(=O)oc3c2)OC1=O (centres undefined)
inactive: [1] 8.15% | [2] -38.9% | [3] 11.7% | [4] 11.3% | [5] -0.8% | [6] 7.75%

Cc1ccc(S(=O)(=O)N2CCCC(O)c3ccccc32)cc1 (centres undefined)
inactive: [1] -18.2% | [2] -15.8% | [3] -29.4% | [4] 11.7% | [5] 6.65% | [6] 3.85%

CC#CCCC1CCCCNC1=O (centres undefined)
inactive: [1] 0.8% | [2] -16.9% | [3] 27.1% | [4] 12.1% | [5] 26.5% | [6] 3.7%

S=C(N1CCN(c2ccc(Cl)c(Cl)c2)CC1)N1CCN(c2ccc(Cl)c(Cl)c2)CC1
inactive: [1] 7.8% | [2] 22.2% | [3] 27.9% | [4] 12% | [5] 5.55% | [6] 20.2%

Cc1cc(C)cc([N+](=O)[O-])c1
inactive: [1] 8.5% | [2] -19% | [3] 1.3% | [4] 20.1% | [5] 4.65% | [6] -26.3%

CC(=O)OCC1OC(n2cc(C)c(=O)[nH]c2=O)C(NC(=O)C(Cl)(Cl)Cl)C(OC(C)=O)C1OC(C)=O (centres undefined)
inactive: [1] 6.3% | [2] -4.6% | [3] 2.75% | [4] 0% | [5] 0% | [6] 2.3%

Cc1ccc(C(CCCl)OC(C)C)cc1 (centres undefined)
inactive: [1] 7% | [2] 7.35% | [3] 22% | [4] 25.2% | [5] 22.6% | [6] 17.8%

O=S(=O)(Cc1c(Cl)c(Cl)c(Cl)c(Cl)c1Cl)c1ccc(Cl)cc1
inactive: [1] 1.2% | [2] -0.6% | [3] -1.25% | [4] -17.8% | [5] 2.4% | [6] -2.4%

Cc1ccc(NC(=S)N2CCCCC2)cc1C
inactive: [1] -1.9% | [2] 13.2% | [3] 19.3% | [4] -19.2% | [5] 25.4% | [6] 15.4%

O=C1NC(=O)[C@H]2C[C@H]3C(=O)NC(=O)[C@H]3[C@@H]12
inactive: [1] -0.7% | [2] 2.75% | [3] -6.9% | [4] -11.3% | [5] 3.8% | [6] 7.15%

CNc1ccc(C(=O)NC(CCC(=O)O)C(=O)O)cc1I (centres undefined)
inactive: [1] 36.6% | [2] -6.2% | [3] -4.1% | [4] 0.15% | [5] 5.5% | [6] 10.3%

CCOc1cc(C)c2cccc(C)c2n1
inactive: [1] 17.1% | [2] -0.35% | [3] -13.6% | [4] 6.25% | [5] 2% | [6] 13.8%

CC1(C)OC2OC(CI)C3OC(C)(C)OC3C2O1 (centres undefined)
inactive: [1] 5.7% | [2] 2.8% | [3] -1.75% | [4] 34.5% | [5] 12.6% | [6] -1.45%

COc1ncnc2c(NC3OC(CO)C(O)C3O)ncnc12 (centres undefined)
inactive: [1] 7.2% | [2] -6.5% | [3] -5.4% | [4] 12.4% | [5] -9.2% | [6] -9.3%

CCn1c2c(c3ccccc31)[C@@H](c1ccc(Cl)cc1)CC1C(=O)N(c3ccccc3)C(=O)C21 (some centres undefined)
inactive: [1] 17.8% | [2] 33.3% | [3] 14.8% | [4] -8.05% | [5] 38.4% | [6] 35.5%

C[C@]12CCC(=O)C=C1CC[C@@H]1C2CC[C@]2(C)NC(=O)C(C#N)CC12 (some centres undefined)
inactive: [1] -29.1% | [2] -10.2% | [3] -14.9% | [4] -23.9% | [5] -15.2% | [6] -9.6%

CCSC1(SCC)C2(CCCCC2)C(=O)C12CCCCC2
inactive: [1] -5.55% | [2] 17.1% | [3] 9.1% | [4] -12.1% | [5] 13.1%
active: [6] 78.1%

COc1cc(CNc2nc3c(N)cc(C(F)(F)F)cc3nc2-c2ccccc2)cc(OC)c1OC
inactive: [1] 0.25% | [2] -9.35% | [3] 6.6% | [4] 17.6% | [5] -11.3% | [6] -25.6%
